In PubChem BioAssay:
A number with no mark means an inactive call. Calls of active or inactive are those of the source. Cut-off read from the data, not from the text of the source: active = fold change permeability below about 0.7 or above about 1.3; inactive = in between.

assay: compounds altering in vitro BBB leakiness – cell-based, FITC-avidin fluorescence, HTS, primary screen (AID 1963498); conditions: brain endothelial barrier, actives lie on both sides; note: test concentration not given here

| SMILES | fold change permeability |
| --- | --- |
| NC(=O)C(=O)O | 0.8 |
| O=C1c2ccccc2-c2n[nH]c3cccc1c23 | 1.5 (active) |
| Cc1cn([C@H]2C=C[C@@H](CO)O2)c(=O)[nH]c1=O | 1.2 |
| Cc1nnc(SCC2=C(C(=O)O)N3C(=O)[C@@H](NC(=O)Cn4cnnn4)[C@H]3SC2)s1 | 0.9 |
| O=C(O)c1cc(=O)c2c(Cl)cc(Cl)cc2[nH]1 | 1.1 |
| CC(=O)Oc1cc(C(C)C)c(OCCN(C)C)cc1C | 0.8 |
| O=C(c1cccc(-c2ccc(-c3cn(C(=O)N4CCCCC4c4ccccc4)nn3)cc2)c1)N1CCCCC1 (configuration not stated) | 1.1 |
| N#C/C(=C\c1ccc(O)c(O)c1)C(=O)c1ccc(O)c(O)c1 | 1.8 (active) |
| CCNCc1nc2c(N)nc3ccccc3c2n1CC(C)(C)O | 1.1 |
| COc1cc(O)cc(CCc2ccc(OC)c(O)c2)c1 | 1.9 (active) |
| O=c1[nH]cnc2[nH]ncc12 | 1 |
| CCOC(=O)Nc1ccc(NCc2ccc(F)cc2)nc1N | 1.6 (active) |
| N#CC(C#N)=C(N)/C(C#N)=C/c1cc(O)c(O)c(O)c1 | 1.7 (active) |
| Cn1c(=O)c2[nH]c(C3CCCC3)nc2n(C)c1=O | 1.3 (active) |
| COC(=O)[C@H]1[C@H]2C[C@@H]3c4[nH]c5cc(OC)ccc5c4CCN3C[C@H]2C[C@@H](OC(=O)c2cc(OC)c(OC)c(OC)c2)[C@@H]1OC | 1.5 (active) |
| N#CSCC(=O)c1ccc(O)c(O)c1 | 1.1 |
| N[C@@H](C(=O)N[C@@H]1C(=O)N2C(C(=O)O)=C(Cl)CS[C@H]12)c1ccccc1 | 0.9 |
